Screens as filed in PubChem BioAssay.
HepG2 tox – kills HepG2 cells in TGF-b inhibitor counter-screen; HepG2 CAGA-GFP viability, ATP luminescence, 18 h; Potency, µM (series often up to 46.1 µM), for the others: at the highest dose activity change, negative = cytotoxicity, hits mostly cytotoxic; 0.76% of 410,000 active
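CellTiter-Glo luminescence gave cytotoxicity after 18 hours at 37 degrees C. The cells were HepG2 CAGA-GFP in 1% FBS DMEM, stimulated with 500 pg/mL TGF-beta after compound addition. %Activity was normalised to no-cell wells (complete cell-killing) and DMSO (no toxicity), and curves were fitted and classified.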
HT1080-NT tox – kills 2HG-producing HT-1080-NT fibrosarcoma cells. HT-1080-NT fibrosarcoma viability, CellTiter-Glo ATP luminescence, 48 h. Potency, µM (top dose mostly 46.1 µM), for the others: top-dose activity, negative = less viability, usual class: cytotoxic. 1.6% of 360,000 active. AID 686970;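 note: NT is the 2HG producing partner of a matched IDH1 knockdown line; 0% = DMSO-treated cells and -100% = media-only wells without cells; nearly all actives have a fitted effect of over 55% in size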
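750 cells/well, RPMI + 5% FBS; 2 h settle, compound pin-transfer, 48 h at 37 degrees C. CellTiter-Glo 10 min RT, luminescence. Normalized to DMSO and media-only wells.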
KB-V1 MDR tox – kills drug-selected multidrug resistant KB-V1 cells | KB-V1 MDR cells viability, CellTiter-Glo, 72 h | Potency, µM (titrated, usually from 46.1 µM), actives largely listed as cytotoxic | 3.4% of 400,000 active | AID 1347076; note: % is set by controls: 0 for no effect and ±100 for the full control effect; nearly all actives have a fitted effect of over 60% in size
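Cells of the MDR subline KB-V1 are plated, dosed with compound at multiple concentrations, and incubated 72 h at 37 degrees C; CellTiter-Glo is then added and luminescence read after 10 min.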
KB-3-1 tox – kills parental KB-3-1 adenocarcinoma cells. KB-3-1 viability, CellTiter-Glo ATP luminescence, 72 h. Potency, µM (series often up to 46.1 µM), hits mostly cytotoxic. 1.4% of 400,000 active. AID 1347075; note: % is set by controls: 0 for no effect and ±100 for the full control effect; nearly all actives have a fitted effect of over 60% in size
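Viability of parental KB-3-1 cells, measured by CellTiter-Glo luminescence, followed a 72 h incubation at 37 °C with pinned compounds in phenol-red-free DMEM containing 10% FBS.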
TGFb inhibitor – inhibitors of TGF-b signaling; AID 588855; Potency, µM (series often up to 46.1 µM), for the others: top-dose activity, negative = inhibition, most hits filed as inhibitors; 1.2% of 410,000 active; HepG2 CAGA-GFP TGF-b/SMAD3 reporter, GFP fluorescence, 18 h; TGF-beta stimulated, 500 pg/mL final; note: % is set by controls: 0 for no effect and ±100 for the full control effect; nearly all actives have a fitted effect of over 65% in size
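HEPG2 CAGA-GFP reporter cells (1000/well, DMEM with 1% FBS) received compounds, then recombinant TGF-beta at 500 pg/mL final for 18 hours at 37 degrees C. Per-cell GFP summed per well was normalised to unstimulated and stimulated DMSO controls before curve fitting.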
HT1080 IDH1KD tx – HT-1080 IDH1 knockdown cell toxicity (counter line). HT-1080 IDH1 knockdown viability, ATP luminescence, 48 h. Potency, µM (highest dose often 46.1 µM), for the others: at the top dose activity, negative = toxicity, usual class: cytotoxic. 2% of 360,000 active. AID 686971;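 note: 0% = DMSO wells and -100% = cell-free medium wells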
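Knockdown cells (IDH1KD HT-1080) received compounds 2 h after plating at 750 cells/well and were kept 48 h at 37 °C in 5% FBS RPMI. A CellTiter-Glo luminescence read gave % activity for curve fitting.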
Active calls of the source: *; i = inactive; ? = inconclusive; · = no result shown; ! = not active in a repeat; [ ] = dose if it differs, or a comment. The list is not random: actives were taken first. Their share in the collection is about 6.6%. Calls come from the whole dose curve; as a rule, active = well fitted curve in the direction sought with a large enough effect; inconclusive = small, poorly fitted or top-dose-only effect, or another doubt; inactive = no such curve, though single readings can be large; an effect the other way counts as inactive or inconclusive. Potency is the fitted concentration of half-maximal effect.

SMILES | HepG2 tox | HT1080-NT tox | KB-V1 MDR tox | KB-3-1 tox | TGFb inhibitor | HT1080 IDH1KD tx
O=C1N/C(=N\N=C\c2cccnc2)SC1Cc1ccc(SC(F)F)cc1 (centres undefined) | 9% | ? | 4.1µM* | ? | -8% | 23µM*
O=C(Nc1ccc(Cl)cc1)c1cc(S(=O)(=O)NC2CCCCCC2)ccc1F | -88% | · | · | · | 8.9µM* | ·
CCCCNc1c(-c2ccc(SC3CCCCC3)cc2)nc2ccccn12 | -47% | ? | 21µM*! | ? | ? | ?
Cc1cc([N+](=O)[O-])ccc1NC(=O)Nc1ccc(F)cc1F | -24% | 16% | 15µM* | ? | -27% | 14%
CCOc1ccc(-c2nc(SCC(=O)Nc3ccc4c(c3)OCCO4)c(-c3ccc(F)cc3)[nH]2)cc1 | 13µM* | · | ? | i | ? | ·
CCc1nc2ccccc2c(C(=O)OCC(=O)Nc2cccc(S(=O)(=O)N3CCOCC3)c2)c1C | -45% | ? | 6.5µM* | 21µM* | ? | ?
CCCCc1ccc(S(=O)(=O)NC(=O)C2(C)CCN2C(=O)CCc2cccs2)cc1 (centres undefined) | 3% | 23% | i | i | 20% | 26%
Cc1ccc(SCCNC(=O)CN(c2ccc3c(c2)OCO3)S(C)(=O)=O)cc1 | -4% | -10% | ? | i | -15% | -1%
CC(C)(C)C1CCc2onc(C(=O)NC3CCCC3)c2C1 (centres undefined) | -6% | ? | 16µM* | ? | 1% | -8%
CCCCCn1c(N(C)Cc2ccccc2)nc2c1c(=O)[nH]c(=O)n2C | -28% | 3% | i | i | ? | -4%
Cc1cccc(C)c1N=C1NN=C(c2ccccc2F)CS1 | -56% | -4% | 18µM* | ? | ? | -9%
COc1ccc(CCNC(=O)Cn2cc(S(=O)(=O)Cc3ccccc3F)c3ccccc32)cc1OC | -8% | · | i | i | ? | ·
Cc1cc(-c2ccc(C)c(S(=O)(=O)NC(c3cccs3)C(C)C)c2)on1 (centres undefined) | -6% | · | i | i | ? | ·
COC(=O)c1nnn(-c2nonc2N)c1CN1CCc2ccccc21 | -12% | ? | ? | 23µM* | -8% | ?
Cc1nn(-c2ccccc2)c(C)c1NC(=O)COC(=O)c1ccccc1 | 4% | 2%[9.24 µM] | ? | i | 3% | 2%
CCCCNC(=O)C(CC)Sc1nc2sc(C(=O)OC)c(C)c2c(=O)n1N (centres undefined) | -34% | -2% | 4.6µM* | i | -9% | ?
CCOC(=O)C1(C)CCN1C(=O)c1cc2ccccc2s1 (centres undefined) | -11% | -1% | i | i | -3% | -3%
COc1cccc2c1C(=O)c1c(O)c3c(c(O)c1C2=O)CC(O)(C(=O)CO)CC3OC1CC(N(C)C)C(O)C(C)O1 (centres undefined) | 2% | ? | 13µM* | ? | 0.79µM* | 0.41µM*
Cc1ccc(C)c(C2NC(=O)c3ccccc3N2)c1 (centres undefined) | -3% | ? | i | ? | -2% | 2.3µM*
COC(=O)C1=CN(c2ccc(F)cc2)C(N)=C(C#N)C1c1cccc(F)c1 (centres undefined) | · | ? | 8.2µM* | ? | · | 23µM*
Cc1ccc(NS(=O)(=O)c2ccc3c(c2)CC(C)N3C(=O)C2CCC2)cc1Cl (centres undefined) | -18% | · | i | ? | ? | ·
COc1ccccc1/C=C/C1(C(=O)NC2CCCC2)CC(=O)N1c1ccccc1 (centres undefined) | 8% | 16µM* | 3.7µM* | 3.7µM* | ? | ?
Cn1c(=O)c2c(nc(NCCCO)n2CCc2ccccc2)n(C)c1=O | -2% | 10% | i | i | -25% | -1%
COc1c([N+](=O)[O-])ccc(N)c1N | 2% | · | i | i | -1% | ·
Cc1ccc(Cl)cc1NC(=O)Cn1nnc2sc3c(c2c1=O)CCC(C(C)(C)C)C3 (centres undefined) | -2% | · | i | i | 1% | ·
SMILES | HepG2 tox | HT1080-NT tox | KB-V1 MDR tox | KB-3-1 tox | TGFb inhibitor | HT1080 IDH1KD tx
Cc1ccc(NC(=O)CC2Nc3ccccc3NC2=O)cc1C (centres undefined) | -11% | · | i | i | -17% | ·
O=C(CCCn1c(=O)[nH]c2ccccc2c1=O)NCc1ccccc1Cl | -17% | · | i | i | -15% | ·
COc1ccc(-n2ccnc(NCCc3ccccc3)c2=O)cc1OC | -12% | · | i | i | -5% | ·
COc1ccccc1NC(=S)NC12CN3CN(CN(C3)C1)C2 | 5% | 8% | i | i | -1% | 0%
O=C(/C=C/c1ccco1)NC(=S)Nc1ccc(N2CCOCC2)c(Cl)c1 | 0% | ? | ? | 4.1µM* | 7% | ?
COc1cc(C#Cc2c(-c3cncn3C)n(C)c3ccc(-c4cc(OC)c(OC)c(OC)c4)cc23)cc(OC)c1 | -14% | ? | ? | 12µM* | ? | ?
O=C(Nc1cc(Cl)cc(Cl)c1)c1ccc(F)c(S(=O)(=O)N2CCN(c3ccccc3F)CC2)c1 | 5% | · | · | · | -2% | ·
c1cncc(-c2nc(NCC3CCCO3)c3ccccc3n2)c1 (centres undefined) | -38% | -11% | ? | i | -2% | -1%
CCCCCc1ccc(OCCCC[n+]2cccc(C)c2)c(CCCCC)c1 | -101% | 4.1µM* | i | 9.2µM* | ? | 4.1µM*
COc1ccc2c(c1)CC(N1CCN(C)CC1)c1cc(OC)ccc1S2 (centres undefined) | 16µM* | ? | ? | ? | ? | 21µM*
CCOc1ccc(C(Nc2cccnc2)c2cc(Cl)c3cccnc3c2O)cc1 (centres undefined) | -35% | -26% | i | ? | ? | 15µM*
Cc1ccc(NC(=O)Nc2cccc([N+](=O)[O-])c2)cc1F | -32% | 15µM* | 16µM* | ? | ? | 12µM*
CCCCn1c(CN2CCN(C(=O)OCC)CC2)nc2c1c(=O)n(C)c(=O)n2C | 4% | -2% | 13µM* | ? | -9% | 5%
COc1ccc(Cl)cc1C(=O)NCC(c1ccco1)N1CCCC1 (centres undefined) | 4% | 1% | 9.2µM* | i | ? | 7%
O=C1CN(C(=O)c2ccc(Cl)cc2Cl)C(c2ccc(F)cc2)c2cc(F)ccc2N1 (centres undefined) | 4% | · | i | i | 6% | ·
O=C(CCN1C(=O)/C(=C/c2cccs2)SC1=S)Nc1cccc(O)c1 | -25% | -10% | i | ? | ? | -9%
N#Cc1c(N)nc2c(c1-c1ccccc1)CCC2 | -8% | 0% | 10µM* | ? | 7% | 3%
